Screens: PubChem BioAssay, several laboratories
An excerpt weighted towards active compounds, which were near 1.5% of everything screened.
NALP1 yeast inh = NALP1 inflammasome inhibitors in reconstituted yeast, colorimetric, S. cerevisiae, triplicate retest | S. cerevisiae NALP1/ASC/caspase-1 growth, X-gal OD620, 72 h | inhibition, % at 10 µM | 280,000 tested, 0.61% active | AID 2071, 2009; in the data active means inhibition mostly above about 24%, no sharp cut-off; inactive means mostly below about 32%
PolyA inh = polyadenylation inhibitors in yeast reporter cells, primary screen, luminescence, S. cerevisiae | S. cerevisiae SKY197-pL101 polyadenylation reporter, beta-gal luminescence; efflux-impaired pdr1/pdr3 knockout yeast; score 100 = 6 SD above DMSO | activity score, % at 12 µM | 300,000 tested, 0.02% active;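 active means lowest replicate activity score at least 50, where 100 means six control SD above control mean; inconclusive means lowest score under 50 but half or more replicates reach 50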;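 further: yeast exposed to compound for 9 h at 30 °C; higher score means more reporter readthrough which indicates perturbed polyadenylation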
Efflux pump mplx = inhibitors of Candida efflux pumps in yeast, primary screen, S. cerevisiae, Nile Red, multiplex; S. cerevisiae Candida pump triplex; inhibition, % at 10 µM; 330,000 tested, 0.44% active;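 active means plate passing quality check with inhibition over a set limit, or well fluorescence over plate mean plus 4 SD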;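 further: Nile Red retained in pooled yeast measured as flow cytometry median fluorescence; higher means more Nile Red kept so more efflux inhibition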
NLRP3 yeast inh = NALP3 inflammasome inhibitors in reconstituted yeast, primary screen, luminescence, uHTS | 330,000 tested, 0.39% active | Yeast reconstituted NLRP3/ASC/caspase-1, beta-gal luminescence, 24 h | inhibition, % at 10 µM | AID 2825, 2010;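 active means inhibition of 50% or more; inactive means inhibition below 50%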
JMJD2C inh = inhibitors of GASC-1 histone demethylase, primary screen, biochemical, fluorescence, DELFIA europium; 330,000 tested, 0.069% active; GST-JMJD2C(1-420) H3K9me3 demethylation; inhibition, % at 2.35 µM; AID 2099, 2009; Lysine-specific demethylase 4C (Homo sapiens), Q9H3R0;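 active means more than half of a compound's replicate wells show inhibition beyond 50%, single wells judged on their own value; inconclusive means some, but no more than half, of replicates pass 50% inhibition; inactive means no replicate passes 50% inhibition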;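 further: signal counts dimethyl H3K9 product captured on neutravidin plate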
HDAC3 inhib = HDAC3 deacetylase inhibitors, primary screen, biochemical, fluorescence, cell-free homogeneous | 320,000 tested, 0.15% active | recombinant HDAC3, fluorogenic peptide/trypsin coupled | inhibition, % at 8.3 µM; in the data active means inhibition above about 26%, passing the limit was not always enough; inconclusive means no clear call, values can overlap the other calls
Target sequence (O15379 whole entry, looked up): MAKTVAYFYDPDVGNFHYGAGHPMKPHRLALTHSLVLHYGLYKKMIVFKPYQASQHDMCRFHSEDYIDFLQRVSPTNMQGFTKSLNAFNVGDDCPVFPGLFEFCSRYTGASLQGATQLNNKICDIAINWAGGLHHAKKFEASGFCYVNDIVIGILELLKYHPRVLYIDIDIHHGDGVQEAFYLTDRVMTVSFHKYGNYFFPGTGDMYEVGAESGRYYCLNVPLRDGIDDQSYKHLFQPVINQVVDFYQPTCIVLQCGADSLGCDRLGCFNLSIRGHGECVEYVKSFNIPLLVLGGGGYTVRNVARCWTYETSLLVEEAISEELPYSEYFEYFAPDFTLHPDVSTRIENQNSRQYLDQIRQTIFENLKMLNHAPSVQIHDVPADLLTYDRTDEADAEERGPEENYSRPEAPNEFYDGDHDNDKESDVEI
A number is an active result; 0 = inactive; ? = inconclusive; - = not tested or not shown.

SMILES | NALP1 yeast inh | PolyA inh | Efflux pump mplx | NLRP3 yeast inh | JMJD2C inh | HDAC3 inhib
CCNc1nc(NC(C)C)nc(NC(C)(C)C)n1 | 30 | 0 | 0 | 0 | 0 | -
C=C(C)CNC(=S)N/N=C/c1ccc([N+](=O)[O-])cc1 | 32 | 0 | 0 | 0 | 0 | 0
CC1CCN(c2nc(CN3CCCCC3)nc3scc(-c4ccccc4)c23)CC1 | 50 | 0 | 0 | 0 | 0 | 0
CCN(CC)C(=O)CSc1nnc(-c2ccccc2)n1N | 0 | 0 | 0 | 0 | 0 | 0
C[C@H](CO)N1C[C@H](C)[C@@H](CN(C)Cc2ccc3c(c2)OCO3)Oc2ccc(NC(=O)Cn3cnnn3)cc2C1=O | - | - | 0 | 0 | 61 | 0
COc1ccccc1NS(=O)(=O)c1cc(NC(=O)C2CCCO2)ccc1C (centres undefined) | - | - | 0 | 0 | 0 | 0
COC(=O)CSc1nnc(-c2ccc(S(=O)(=O)N3CCCC3)cc2)n1C | 42 | 0 | 0 | 0 | 0 | 0
CC(C)Oc1ccc(-c2nn(-c3ccccc3)cc2/C=c2\sc3ncnn3c2=O)cc1 | 0 | - | 0.9 | 0 | - | 0
CC1=CC(C)(C)Nc2ccc(OC(=O)CN3C(=O)c4ccccc4C3=O)cc21 | 64 | 0 | 0 | 0 | 0 | 0
O=C(CNC(=O)c1ccc(N2CCCC2=O)cc1)Nc1ccc(F)c(F)c1F | - | - | 0 | 0 | 0 | 0
C[C@@H](NC(=O)Cn1cnc2c(OCc3ccccc3)ncnc21)c1cccc2ccccc12 | - | - | 0 | 0 | 59 | 0
Cc1nc2cc(Cl)c(Cl)cc2n1-c1ccccn1 | - | 0 | 0 | 0 | 0 | 0
COc1ccc(S(=O)(=O)N(CCCN2CCOCC2)Cc2cccc(OC)c2OC)cc1 | 0 | 0 | 0 | 0 | 0 | 0
COc1cc2c(cc1OC)C1(Nc3c-2c(-c2ccccc2)nn3-c2ccccc2)C(=O)Nc2ccccc21 (centres undefined) | 0 | 0 | 1.2 | 0 | 0 | 0
O=C(Cn1cnc2ccccc2c1=O)c1cccs1 | 0 | 0 | 0 | 0 | 0 | 0
COC(=O)C1=C(C)NC(=O)NC1c1ccc(-c2ccc(Cl)cc2)o1 (centres undefined) | 0 | - | 0 | 0 | 0 | 45
COc1ccc(C2CC(=O)N3CN(Cc4ccco4)CSC3=C2C#N)cc1 (centres undefined) | 0 | 0 | 0 | 0 | 0 | 37
CN(C)CCc1cc2c(c3c1ccc1ccccc13)OCO2 | 0 | 59 | 0 | 0 | 0 | 0
Cc1c(-c2ccc(F)cc2)[n+](=O)c(-c2ccc(F)cc2)c(C)n1[O-] | 42 | 0 | 0 | 0 | 0 | 0
O=C(COC(=O)Cc1ccc(S(=O)(=O)N2CCOCC2)s1)NCCc1ccccc1 | 0 | ? | 0 | 0 | 0 | 0
COCCCNC(=O)c1ccc2nc(Cc3ccc(OC)cc3)oc2c1 | 25 | 0 | 0 | 0 | 0 | 0
CCCn1c(-c2nonc2N)nc2ccccc21 | 0 | 0 | 0 | 0 | 0 | 0
CC(=O)N1[C@@H]2CC3C4CC=C5C[C@@H](O)CC[C@]5(C)C4CC[C@]3(C)[C@@]21C(C)=O (some centres undefined) | 0 | 0 | 0 | 0 | 0 | ?
CC(C)(C)OC(=O)NCc1ccc(NC(=O)c2nc[nH]c2C(=O)NCCCCNC(=O)c2[nH]cnc2C(=O)Nc2ccc(CNC(=O)OC(C)(C)C)cc2)cc1 | - | - | 0 | 0 | 0 | 0
CC[C@]12c3[nH]c4ccccc4c3CCN1C(=O)C(CC(=O)NCCCOC)C[C@@H]2C(=O)N1CCN(C(=O)C2CC2)CC1 (some centres undefined) | - | - | 0 | 0 | 53 | 0
SMILES | NALP1 yeast inh | PolyA inh | Efflux pump mplx | NLRP3 yeast inh | JMJD2C inh | HDAC3 inhib
Cn1c(-c2nonc2N)nc2ccccc21 | 29 | 0 | 0 | 0 | 0 | 0
O=C(NCCNC(=O)c1cc(OCC(F)(F)F)ccc1OCC(F)(F)F)Nc1cccc(C(F)(F)F)c1 | 0 | 0 | 0 | 0 | 0 | 36
COc1ccc(S(=O)(=O)N(CCCN2CCOCC2)Cc2cccc3ccccc23)cc1 | 39 | 0 | 0 | 0 | 0 | 0
CC[C@]12c3[nH]c4ccccc4c3CCN1C(=O)C(CC(=O)NCCCN(C)C)C[C@@H]2C(=O)N1CCN(C(=O)C2CC2)CC1 (some centres undefined) | - | - | 0 | 0 | 0 | 0
CCCC(=O)Nc1ccc(C(=O)n2nnc3ccccc32)cc1 | 0 | 0 | 0 | 0 | 0 | 75
COCCNC(=S)N/N=C/c1ccc([N+](=O)[O-])cc1 | 0 | 0 | 0 | 0 | 0 | -
O=C(C[C@H]1C/C=C\CCCCC(=O)OC[C@H]2CCCN2C1=O)N[C@H](CO)Cc1ccccc1 | - | - | 0 | 0 | 0 | 0
COc1cccc(/C=N/NC(=O)c2ccoc2C)c1 | 36 | 0 | 0 | 0 | 0 | 0
Cc1nn(-c2ccccc2)c2[nH]c(=O)cc(C(F)(F)F)c12 | 38 | 0 | 0 | 0 | 0 | 0
CCN(CC)c1nc(Nc2ccc(Cl)cc2)nc(OCC#N)n1 | 0 | 0 | 0 | 0 | 0 | 32
CCOc1ccc(NC(=O)CC2C(=O)N(c3ccc(OC)c(Cl)c3)C(=S)N2C2CC2)cc1 (centres undefined) | 0 | 0 | 0 | 0 | 0 | 0
CCOc1ccc(NS(=O)(=O)c2ccc(C)c(C(=O)NCCCn3ccnc3)c2)cc1 | 0 | 0 | 0 | 0 | 0 | 0
O=C(COC(=O)Cc1ccc(S(=O)(=O)N2CCOCC2)s1)NCc1ccccc1 | 0 | 903 | 0 | 0 | 0 | 0
C(=C\c1ccco1)/C=N/n1cnnc1 | 22 | 0 | 0 | 0 | 0 | 0
CCOC(=O)c1cnc2c(N=Nc3ccccc3)c(N)nn2c1N | 0 | 0 | 0 | 0 | 0 | 0
Cc1nnc(SCC(=O)Nc2cc(Cl)ccc2Cl)n1CC1CCCO1 (centres undefined) | 0 | 0 | 0 | 0 | 0 | 0
Cc1cccc(NC(=S)N(C)C)c1C | 0 | 0 | 0 | 0 | 0 | 0
COc1ccc([N+](=O)[O-])cc1N/C(=N/S(=O)(=O)c1ccccc1)c1ccccc1 | 0 | 0 | 0 | 0 | 0 | 0
COc1ccc2ccccc2c1C1CC(=O)N2CN(C3CCCCC3)CSC2=C1C#N (centres undefined) | 0 | 0 | 0 | 0 | 0 | 43
Cn1c(=O)c2c([nH]c(=S)n2CCCc2ccccc2)n(C)c1=O | 0 | 0 | 0 | 0 | 0 | 41
CC(C)Nc1nc(NNc2nc(Cl)nc(NC(C)(C)C)n2)nc(NC(C)C)n1 | 0 | 0 | 0 | 0 | 0 | 0
CCc1nccn1S(=O)(=O)c1ccc(OC)c(C)c1C | 34 | 0 | 0 | 0 | 0 | ?
CCOC(=O)Cc1nnc(NC(=O)CSc2nnc3c(n2)[nH]c2ccccc23)s1 | 0 | 0 | 0 | 0 | 0 | 65
CN(C)c1ccc(C(=O)Nc2ccc(S(=O)(=O)Nc3nccs3)cc2)cc1 | 0 | 0 | 0 | 0 | 0 | 0
CCCCNC(=O)CCc1nc2cccnc2n1Cc1ccccc1 | 0 | 0 | 0 | 0 | 0 | 0
SMILES | NALP1 yeast inh | PolyA inh | Efflux pump mplx | NLRP3 yeast inh | JMJD2C inh | HDAC3 inhib
Clc1cccc(Cl)c1/C=N/Nc1c(Cl)cncc1Cl | 0 | 0 | 0 | 0 | 0 | 0
O=C(CSc1nnnn1-c1ccccc1)N1CCc2ccccc21 | 0 | 0 | 0 | 0 | 0 | 0
CN(C)C(CNC(=O)c1cc(S(=O)(=O)N(C)Cc2ccccc2)ccc1Cl)c1ccco1 (centres undefined) | - | 0 | 0 | 0 | 0 | 0
CC(=O)c1c(C)[nH]c(C(=O)CN2C(=O)NC(CCc3ccccc3)C2=O)c1C (centres undefined) | 0 | 0 | 0 | 0 | 0 | 0
CCOC(=O)c1cnc(SCCN2CCOCC2)nc1N | 0 | 0 | 0 | 0 | 0 | 0
O=C(Oc1csc(=S)n1C(=O)c1ccccc1)c1ccccc1 | 0 | 0 | 0 | 0 | 0 | 37
